# Most compounds without a hit are left out; they make up all but 2.7% or so of the library.
# BRCA1 expr act – qHTS Assay to Identify Small Molecule Activators of BRCA1 Expression; Potency, µM (doses to about 46.1 µM), for the others: top-dose activation, hits mostly activators; hit rate 1.1% among 380,000; MCF7-BRCA1-FFLuc reporter, luminescence, 48 h; response scale: scaled: vehicle 0%, 10 µM genistein 100%; also: nearly all actives have a fitted effect of over 80% in size
#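 Cells: MCF7-BRCA1-FFLuc, 2000/well. Exposure: 48 h, 37 °C, 5% CO2. Read: luminescence, 15 min post-substrate. Controls: genistein 10 microM (maximal activation), DMSO (neutral).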
# GLP1R inv ag – qHTS of GLP-1 Receptor Inverse Agonists (Inhibition Mode); Potency, µM (doses to about 38.3 µM), for inactives: at the highest dose activity change, negative = inhibition, hits mostly inhibitors; hit rate 1.6% among 410,000; Glucagon-like peptide 1 receptor (Homo sapiens), P43220; HEK293 GLP-1R CRE-luciferase, luminescence, 24 h; GLP-1R form is constitutively active; also: % is scaled to controls: 0 for no effect and ±100 for the full control effect; nearly all actives have a fitted effect of over 55% in size
# Target sequence (P43220 whole entry, looked up): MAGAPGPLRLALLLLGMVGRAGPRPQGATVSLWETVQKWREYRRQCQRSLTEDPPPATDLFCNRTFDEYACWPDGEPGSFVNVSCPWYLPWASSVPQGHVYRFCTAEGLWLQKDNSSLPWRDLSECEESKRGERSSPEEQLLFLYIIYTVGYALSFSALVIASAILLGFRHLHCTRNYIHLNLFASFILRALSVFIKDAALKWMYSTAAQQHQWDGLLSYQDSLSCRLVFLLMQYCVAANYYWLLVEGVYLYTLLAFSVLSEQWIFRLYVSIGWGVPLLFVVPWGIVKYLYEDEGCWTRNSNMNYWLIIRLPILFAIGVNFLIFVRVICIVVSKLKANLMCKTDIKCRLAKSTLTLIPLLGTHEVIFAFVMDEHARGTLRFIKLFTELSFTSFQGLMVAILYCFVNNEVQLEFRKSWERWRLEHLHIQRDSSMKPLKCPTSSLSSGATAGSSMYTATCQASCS
#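 qHTS in 1536-well format: reporter HEK293 cells expressing constitutive GLP-1R activity in DMEM + 10% Nu serum, 24 hr with compounds at 37 deg C, luminescence read after 12 min with detection reagent.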
# Integrin act MD – qHTS for Activators of Integrin-Mediated Alleviation for Muscular Dystrophy. alpha7betagal myoblasts, beta-gal FDG fluorescence, 48 h. Potency, µM (series often up to 38.3 µM), inactives show at the top dose activation, actives largely listed as activators. hit rate 0.064% among 350,000. AID 624291, 2012;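 also: 100% = response of the positive control SU9516; nearly all actives have a fitted effect of over 60% in size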
#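 alpha7betagal+/- myoblasts (passage 13, 250/well) treated 48 h at 37C with compounds at 1:260 dilution of DMSO stock. Lysed, then beta-galactosidase activity read as FDG fluorescence (ex 480/em 540) after 30 min, with pre-read for autofluorescence.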
# HEK293 tox – qHTS of GLP-1 Receptor Inverse Agonists: Cytotox Screen; HEK293 cAMP-luciferase reporter cells, luminescence, 24 h; hit rate 0.13% among 410,000; Potency, µM (top dose mostly 38.3 µM), for the others: top-dose activity change, negative = inhibition, most hits filed as inhibitors;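 also: loss of luciferase light is scored as toxicity; % is scaled to controls: 0 for no effect and ±100 for the full control effect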
#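 A 23 nL compound transfer followed 12 hours of cell culture at 37 deg C; exposure then lasted 24 hr. Luciferase assay detection reagent was dispensed and plates read for luminescence after a 12 min room-temperature wait.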
# GLP-1R agonist – qHTS of GLP-1 Receptor Agonists. Potency, µM (top dose mostly 45.6 µM), without a hit: top-dose activation, most hits filed as activators. hit rate 0.007% among 380,000. AID 624172, 2012. HEK293 GLP-1R CRE-luciferase, luminescence, 4-6 h; cells express a hypersensitive GLP-1R form. Glucagon-like peptide 1 receptor (Homo sapiens), P43220; also: % of control where 0% means no effect
# * hit, by the source's call; ? = inconclusive; · = not tested or not shown. Calls follow the shape of the dose curve; as a rule, active = well fitted curve in the direction sought with a large enough effect; inconclusive = small, poorly fitted or top-dose-only effect, or another doubt; inactive = no such curve, though single readings can be large; an effect the other way counts as inactive or inconclusive. Potency is read from the fitted curve at half-maximal effect.
SMILES,BRCA1 expr act,GLP1R inv ag,Integrin act MD,HEK293 tox,GLP-1R agonist
CC(NC(=O)c1ccc(F)cc1)c1ccc2c(c1)CCCC2 (stereo not given),-25%,10µM*,-10%,1%,1%
FC(F)(F)c1cccc(-n2cc(-c3ccccc3)c3c(N4CCCCC4)ncnc32)c1,·,1%,·,-10%,·
c1ccc(-c2nc(-c3ccncc3)no2)cc1,?,6%,30%,-5%,-2%
CCOc1ccc(NC(=O)CSc2cc(C)c3ccccc3n2)cc1,·,1%,·,-11%,·
O=C(OC(c1ccccc1)c1nccc2ccccc12)c1cccc([N+](=O)[O-])c1 (stereo not given),7.1µM*,?,-11%,?,?
COc1ccc(/C=N/NC(=O)c2ccc3ccccc3c2)cc1OS(=O)(=O)c1ccc(NC(C)=O)cc1,-78%,-1%,-25%,2.2µM*,-1%
Brc1ccc(C2C=Cc3ccccc32)cc1 (stereo not given),9%,·,·,·,·
Cc1cc(Nc2ccccc2C(=O)O)n(-c2cccc(Cl)c2)n1,-35%,-35%,-1%,2%,-8%
NC(=S)n1[nH]c(-c2ccc([N+](=O)[O-])cc2)c(N=Nc2ccc(Cl)cc2)c1=O,-60%,10µM*,-42%,?,-5%
Cc1ccc(Cl)cc1NC(=O)Cn1nc2c(cc1=O)CC(C)CC2 (stereo not given),·,-16%,·,-3%,·
O=[N+]([O-])c1ccccc1OCc1nc(-c2cccs2)no1,2.8µM*,-25%,7%,-5%,10%
Cc1ccc2c(c1)c1c(n2CC(O)CN2CCCCC2C)CCCC1 (stereo not given),-12%,?,-51%,?,11%
Cn1c(=O)c2c([nH]c(=O)n2Cc2ccc(Cl)cc2Cl)n(C)c1=O,6%,-7%,·,-9%,-1%
COc1cc2c(cc1NC(=O)C(c1ccccc1)c1ccccc1)CCCC2,-7%,2.8µM*,-3%,-4%,-6%
COC(=O)c1c(SCC(=O)Nc2cccc(C(F)(F)F)c2)[nH]c2ccccc2c1=O,-7%,?,·,-12%,·
CCc1cccc(NC(=O)CNS(=O)(=O)c2ccc3nc(C)sc3c2)c1,·,-7%,·,-5%,·
CC[n+]1c(-c2ccc(C)cc2)csc1Nc1c(C)n(C)n(-c2ccccc2)c1=O,-24%,8.9µM*,-46%,-18%,9%
COc1ccc2c(c1OC)C(=O)N1c3ccccc3COC21 (stereo not given),?,3%,16%,-29%,3%
Cc1ccc(Sc2ccc(N3CCC(C(=O)Nc4ccc(Cl)cc4)CC3)nn2)cc1,0%,10%,·,-3%,-1%
CCn1c(COc2ccccc2C)nc2ccccc21,7.9µM*,?,21%,-4%,?
O=C(c1ccc(Cl)cc1)N1CCc2ccccc21,85%,?,24%,4%,24%
COc1ccc(NC(=O)c2cc(C)nc3c2c(C)nn3-c2ccc(C)cc2)cc1OC,·,-18%,·,-1%,·
Cc1ccc(Cl)cc1N1CCN(CC(=O)Nc2ccc(CN3CCCCC3)cc2)CC1,-35%,11µM*,-64%,?,-12%
COc1ccc(CNC(=O)c2cc(C3CC3)nc3c2cnn3C(C)C)cc1,-8%,?,11%,2%,8%
C/C(=N\NC(=O)c1ccccc1OCc1ccc(F)cc1)c1ccccn1,-78%,5µM*,-87%,?,15%
COc1ccc(OCCNC(=O)c2cccc(Oc3ccc(C(F)(F)F)cc3[N+](=O)[O-])c2)cc1,-67%,4.5µM*,-13%,?,11%
COc1ccc(CN(C(=O)c2ccco2)c2ccccc2)cc1,-3%,?,-7%,-4%,27%
Cc1ccc(-c2noc(CN(C3CCCCC3)S(=O)(=O)c3ccc(Cl)cc3)n2)cc1,·,4%,·,4%,·
COC1CCCN(C(=O)c2ccc3oc(Cc4ccc(Cl)cc4)nc3c2)C1 (stereo not given),-1%,-23%,?,-19%,4%
